Drawing on PubChem BioAssay AID1508600 (Functional Genomics Laboratory (NCATS/FGL), 2020), this text covers z-score for 108 sequences.

Among all 53,000 sequences or so, about 3,700 (7%) were called active. Only a selection was taken, and actives are over-represented in it overall. Unmarked numbers belong to inactive results.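 How the source made its calls: active means gene knockdowns whose robust z-score for IL-1 alpha signal is at least 2 or at most -2, so actives lie on both sides; inactive means the rest.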

The assay in a line: Components of the Cytosolic LPS Sensing Pathway: Gene Identification via Genome-wide siRNA Screen.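 Further: robust z of the log signal after scaling to non-targeting control siRNA wells of the plate.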 The settings on record: RAW264.7 macrophages, IL-1a HTRF, actives lie on both sides, screened at 100 nM (by protocol), cells primed 5 h with Pam3CSK4 first. The method in brief:
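Supernatant IL-1a by HTRF from RAW264.7 cells primed with Pam3CSK4 (5 hours) and transfected with LipidA (24 hour) after 48h siRNA knockdown at 100 nM; cell viability checked with CellTiter-Glo.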
Turning to GCCCAUGUAUCCAAAAGAATT against Cnmd, the z-score is -1.59. GGAUAGACACUAGGAUCCUTT against Pdcd1lg2: the z-score was 0.721. On to GCGGAUGAUCAAGAAUCGATT against Atf6b, for which the z-score is -0.421.

As for GGGCCUGUAAUGGUGUACATT against B230317F23Rik, the z-score was 2.56 (active). Consider GGAUGGUGUUGUGUUUAAATT against Chst2, for which the z-score was 0.962. Take GGCCAUCAUAUCACCAUUUTT against Rcsd1: the z-score was 1.6. For GGAAGUGUGAACUUCAUCATT against Zdhhc6, the z-score is 2.78 (active). Regarding GGAUUUCAUCUGGUACCUGTT against Ceacam19, the z-score is -0.0176.

Regarding GGAAAGUGUUUUCUCAUGATT against Klf9, the z-score was -0.23. Turning to CAGGAUUCCUUGGACAUACTT against Olfr477, the z-score is -0.559. As for GGAGUGACAAAAAUGUCGGTT against Snx13, the z-score is -0.56.

As for GCUGUUUAUCUAGCUGUUATT against Mmp8, the z-score is 0.782.

Consider GGAUCAAGUGGCUGAUUUGTT against Ube2t, for which the z-score was -0.457. Next, CCCACCUUACAUAUAUUGATT against Srr: 0.25. As for CCUUAAGGAACUAGGAUUCTT against Lgr5, the z-score was 1.05. Turning to GGACGGAGGAUUCUGAAACTT against Prepl, the z-score is 2.42 (active).

In the case of CCGGGUAGUCUUUUUGGUGTT against 9130019O22Rik, the z-score was -1.72. As to UGGCAAGAUUGAAACCAUATT against Hnrnpa3, the z-score is -1.61. On to GCAGUCAUGGGUUCUUAAGTT against Gng3, for which the z-score was 0.109.

For GCCACUCAUAUUGAUCCAUTT against Prss34, the z-score was -2.31 (active). Consider CGGUGCACAACGUACCAAUTT against Srxn1, for which the z-score is -0.0189. Take GCUUAGAAAUCUUAUCCCATT against Hnrnpc: the z-score is -1.19. With GCUGACUUCACAUUUGGCUTT against Mms19, the z-score is -0.24.

For UAACAGACCAGUAAAGGCCTT against Klra21, the z-score is 0.322. On to GGCUACAAAGAUGCAGACUTT against Pi4k2a, for which the z-score was 0.22. For GGAUUCGUAAACUUCAGAUTT against Igf2bp3, the z-score is 3.41 (active).

As for GGAUCACCUAACGUAAUGGTT against Phlda1, the z-score was -1.31. On to GGAACCAUGGACCUUAAUUTT against Rbm4, for which the z-score was 0.291. Regarding GGAACUUUUGGCCAGCAAGTT against Opa1, the z-score is 1.59. As to GGCUUGGAAUGACACUACUTT against Maged1, the z-score was -1.12. GGGACAAGUUCAUCUGAUATT against Rin1: the z-score was 2.06 (active). Then GCCAGUACUCUGCUUGUGATT against Naif1, with -1.64. For the sequence CCAAGUCCCUUUGUGGUGUTT against Twnk, the z-score is -0.749.

With AUUACAAGGUUUGUGGAUATT against Gsdmc3, the z-score is 0.188. With GGCACUGUAGACAAACUCUTT against Stxbp1, the z-score was -0.468. GGAGUUUCAGCAGUCGUGATT against Prkrip1: the z-score was -0.94. Consider GUCAUCAUGAACCAAGAGATT against Olfr713, for which the z-score is -2.18 (active).

For GCGAUUGGCAGAUUGCUACTT against Tmem47, the z-score is 1.01. Take GCUACAGGAUUUAUACAUGTT against Dhx29: the z-score is 0.865.

GGCGAUGUGAAAAUCUUAATT against Xpnpep2: the z-score was 3.65 (active). For GCAGUUUUAACUGGCCAUATT against Nr2f2, the z-score is 1.7. Turning to GGAAAAGGGUCGUGCCUGUTT against Gm9991, the z-score was -0.07.

Consider CCAGCUUUGGGAAAUACCGTT against Sertad1, for which the z-score was -2.39 (active). As for GCCGUUUUAUUCACGUGAATT against Erp27, the z-score was -1.36. In the case of “GAGAGAGAAUACCACUGUGTT against Gm5431”, the z-score is -0.244. Then CGUGGAGCUACCAUAUAGGTT against Mob3b, with 0.581. Turning to “GGAAUGCAUGCUAAUUCAGTT against Thsd1”, the z-score was 1.1. Consider GGAGGGAAUAGAGAAUCGGTT against A930024E05Rik, for which the z-score is 3.7 (active). Turning to GCCACUGUGUGGAAUAAAUTT against Cblif, the z-score was 0.727. For GGCUUACUUCAUUUCAGUUTT against Zfp526, the z-score is 0.0808. Consider GGAGCUAGCCAACUUCGAUTT against Lsr, for which the z-score is -0.182.

As for GGCCUCAGACCUUCUAUGATT against Mtap, the z-score is -0.149. For the sequence GGUGCUGAGCAUGGUGUUATT against Spag4, the z-score is 3.17 (active). As for GGCCUGCUAUAUGCAUUCCTT against Krtap12-1, the z-score is 0.974. As to GGCUGACUUUCUGUCACAGTT against Olfr655, the z-score was 1.03. Then GGGAAACUCUGUCCAAUUGTT against Eif2d, with 0.402; and CCUUUAAAGGGCAUAUUCATT against Clip1, with 1.46. GUUGAUGGAAACCAUGGAATT against Phf11d: the z-score was -0.504. Take GGAUUCUUCAUUUCUAGUGTT against C1qtnf6: the z-score is 0.231.

Regarding CCAACUGUUGGUGAUGAUGTT against Cpsf6, the z-score was -2.05 (active). On to GGAGGAGAUGAUAAAGAUUTT against Glyr1, for which the z-score was -0.987. On to CCGAAUUGAAAUCACAAGCTT against Nup43, for which the z-score is -1.31.

With GGUCUAUCAGAUCAUCAAATT against Pde8a, the z-score was 0.584.

For GGAAAUGCCAUUUGAUUUGTT against Rfpl4, the z-score is 0.599. For the sequence GGGUGACAGGUUGAUCUCATT against Tcn2, the z-score is -2.11 (active). Next, GGUCUUGCAUGUCUCUGAGTT against Lrrc47: -1.45; GGGAUCUAAAGGCUGAAAATT against Mark4: -0.291. As for GCAAGUAGUUAGCUCAGGGTT against Gabpb1, the z-score is -0.752.

For the sequence GGAACAGCAGCAGAGUGAATT against Gkap1, the z-score was -1.09. As for GGUGCUAGUGUAUGAAUUATT against Nsun5, the z-score was 2.39 (active). With GCCAACAAAGUGAUCGAAGTT against Fkbp10, the z-score was 0.175. Next, CGUGGAAAUGUCUUAAAUCTT against Folh1: 0.412. With GGCCAUUUACUUGAAGAACTT against Lpin3, the z-score was -0.0508.

Take GGGUAAUUAUUGUUUUCUGTT against Eif4e3: the z-score is 2.19 (active).

For the sequence GGACCCAAUAAAACUUCCGTT against Ttc36, the z-score was 1.13. Consider GCCUACAGGAGUGAGAUAATT against Arhgap33os, for which the z-score is -1.36. Then GGAAAUGUACAAGACUGAUTT against Anxa2, with 2.29 (active); and GGUGUACCCUGAAUUUGAATT against Wdr62, with -1.67. In the case of GGAAUUUGAAUCACGUUUGTT against Hprt, the z-score is 1.72.

On to GGACCUUUUAUCUGAAAUGTT against Papln, for which the z-score was 1.54. Consider GGUUCAACUCUCUUUUUGATT against Atp8b5, for which the z-score is 0.347. GGUUCUUUUUGCCACAGCCTT against Miga2: the z-score was -2.31 (active). Next, GGUGAUUGUUAGAGUUAAATT against Syt4: 0.934; GCUUUGAGAACCUUGGUAATT against Rab9b: -0.652; GGAAUUAACGUGUUUCUGUTT against Tor1aip2: 1.14. On to GGUUUCAUUUUUCGAGGAGTT against Cit, for which the z-score was -0.269. With GGUCAAUUAUGAAGAGUUUTT against Calm3, the z-score was 3.04 (active).

Take GGACAUCAUCCAGGAAAACTT against Bcar3: the z-score is -0.347. As for GAUUUCAAGAUCCAGACUCTT against Riiad1, the z-score was -0.435.

Regarding GGUGGUGAUUCACCUCCAATT against Tnfrsf12a, the z-score was -2.23 (active). Take GGAGAAGUCUUCAUUUGAATT against Tubgcp2: the z-score was -0.331. For the sequence GGCAUCUCUCCAAUAACCUTT against Fbxw2, the z-score is -1.2. GGUGACAUAUUUGAAGUGGTT against Dmwd: the z-score was -0.000303.

For CGGCUUCUCUCUUUACACATT against Fosb, the z-score is 2.51 (active). In the case of CAUCGUGUGAAACUGGAGATT against Carmil3, the z-score is 0.608. In the case of GGAGCUCAUGGAAAUCUGUTT against Pfpl, the z-score was 0.446. Regarding GCUCUUGAAAUUUCACUCUTT against Ide, the z-score was 2.1 (active). With GGAAUUCCUUCGUUUCCUUTT against Usp2, the z-score was 1.64. For CCUGUUUCUGACCUAAUACTT against Syn1, the z-score was -0.088. Turning to GCAAGCGAUGGCACAUAGATT against Ap1g2, the z-score was 1.03. In the case of GCUACGCUUCCUUAUUUGCTT against Tubgcp3, the z-score was 0.525.

For GGAGACAACUGUCAAGCUGTT against Igdcc4, the z-score was -0.0921.

GCCCAACGUGGUGUACAUUTT against Gask1b: the z-score is 4.04 (active).

For the sequence CCUGAAUUAUGUGUAACUUTT against Ywhab, the z-score is -0.819. “GGUCUUAAGGAGAAAUGAATT against Cbln2”: the z-score was -0.48. Consider GGAAUUGAAACCUGAUGUUTT against Srfbp1, for which the z-score is 0.239. Turning to GCGACAAAGCUCGUUAUGATT against Hmgb2, the z-score is -2.3 (active). GGCUUUGUGGAUUUUGAAGTT against Cabp4: the z-score is -1.2.
